Laboratory results reported in PubChem BioAssay (Tox21).
Records with an inconclusive call do not appear. Calls of active or inactive are those of the source. Unless noted, calls come from the whole dose curve.

Assays:
[1] = Nuclear factor erythroid 2-related factor 2/antioxidant responsive element (Nrf2/ARE) small molecule agonists: qHTS cell viability counter screen in human keratinocytes (AID 1919968; active = well fitted cell-killing curve with a large enough effect in the repeat runs; note: nearly all actives have a fitted effect of over 55% in size)
Procedure, shortened: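 HaCaT ARE reporter line, 1,500 cells/well; 5 h settle, 37 C/5% CO2; cpd in DMSO pinned; 23 h exposure; CellTiter-Fluor, 1 h; fluorescence.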

[2] = Nuclear factor erythroid 2-related factor 2/antioxidant responsive element (Nrf2/ARE) small molecule agonists: luciferase reporter gene qHTS assay in human keratinocytes (AID 1919969); note: nearly all actives have a fitted effect of over 35% in size
[3] = molecular target: Gonadotropin-releasing hormone receptor (Homo sapiens) (UniProt P30968); assay: Human gonadotropin-releasing hormone receptor (GnRHR) small molecule agonists, calcium flux assay in GnRHR-HEK293 cells (AID 1920063); note: nearly all actives have a fitted effect of over 35% in size
Gonadotropin-releasing hormone receptor (Homo sapiens), sequence (P30968 whole entry, looked up): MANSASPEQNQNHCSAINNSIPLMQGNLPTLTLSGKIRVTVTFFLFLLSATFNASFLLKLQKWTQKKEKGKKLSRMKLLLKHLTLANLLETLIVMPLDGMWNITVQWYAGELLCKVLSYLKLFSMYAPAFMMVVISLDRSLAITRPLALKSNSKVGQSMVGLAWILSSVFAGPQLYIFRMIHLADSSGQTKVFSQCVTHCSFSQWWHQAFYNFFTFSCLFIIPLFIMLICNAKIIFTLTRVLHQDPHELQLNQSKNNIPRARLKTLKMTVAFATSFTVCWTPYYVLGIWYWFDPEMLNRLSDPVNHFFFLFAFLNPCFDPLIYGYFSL
Procedure, shortened: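 GnRHR-HEK293, 1500 cells/well, 18 h 37 C/5% CO2; Ca dye 1 h 37 C; cpd pinned (DMSO), agonist mode; kinetic FL 480/540, 3 min, 1 s reads; 15 conc, n=3.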

[4] = G protein-coupled receptor (GPCR) small molecule agonists, calcium flux assay: HEK293 wild type cell line counter screen (AID 1920065)
Procedure, shortened: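 Kinetic fluorescence at Ex/Em 480/540, recorded every second over 3 min, served as the read-out after compound addition. Each compound was tested at 15 concentrations in triplicate on cells pre-loaded with calcium dye for 1 h.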

[5] = p53 small molecule agonists, cell-based qHTS assay with human liver microsomes (AID 1963577);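 note: p53 response element beta-lactamase reporter cells with liver microsomes plus NADPH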
Procedure, shortened: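 With metabolic activation: human liver microsomes (0.5 mg/mL final) plus NADPH (0.5 mg/mL final) added alongside compounds to p53RE-bla cells; 16 h 37 C exposure; beta-lactamase read by LiveBLAzer fluorescence.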

[6] = p53 small molecule agonists, cell-based qHTS assay with human liver microsomes: qHTS cell viability counter screen (AID 1963579); note: nearly all actives have a fitted effect of over 45% in size
Procedure, shortened: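 Metabolic activation used human liver microsomes and NADPH, both 0.5 mg/mL final, over 16 hours at 37 C on p53RE-bla cells (4,000/well). Cytotoxicity measured by CellTiter-Glo luminescence, 30 min at room temperature.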

[7] = p53 small molecule agonists, cell-based qHTS assay with rat liver microsomes: qHTS cell viability counter screen (AID 1963580); note: nearly all actives have a fitted effect of over 45% in size
Procedure, shortened: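 p53RE-bla HCT-116 cells (4,000/well) rested 5 h at 37 C, then given Tox21 compounds in DMSO with rat liver microsomes (0.5 mg/mL final) plus NADPH (0.5 mg/mL final) for 16 h at 37 C. Viability read by CellTiter-Glo luminescence after 30 min at room temperature.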

[8] = p53 small molecule agonists, cell-based qHTS assay: qHTS cell viability counter screen (AID 1963581); note: nearly all actives have a fitted effect of over 45% in size
Procedure, shortened: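 HCT-116 p53RE-bla cells, 4,000/well, plated 5 h before compound pin transfer; 16 h at 37 C; bla substrate 2 h RT; then CellTiter-Glo, 30 min RT, luminescence.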

[9] = p53 small molecule agonists, cell-based qHTS assay (AID 1963582; active = well fitted activation curve with a large enough effect in the signal ratio in the repeat runs, not every such curve was filed as active; the % refers to the signal ratio)
Procedure, shortened: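 Reporter line: p53RE-bla. Pre-incubation 5 h, 37 C, 5% CO2; compound (DMSO, pin tool) 16 h, 37 C; B/G FRET substrate 2 h RT; fluorescence intensity read.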

[10] = molecular target: 5-hydroxytryptamine receptor 2A (Homo sapiens) (UniProt P28223); assay: 5-hydroxytryptamine receptor 2A (HTR2A) small molecule antagonists, cell-based qHTS assay (AID 1963586); note: nearly all actives have a fitted effect of over 45% in size
5-hydroxytryptamine receptor 2A (Homo sapiens), sequence (P28223 whole entry, looked up): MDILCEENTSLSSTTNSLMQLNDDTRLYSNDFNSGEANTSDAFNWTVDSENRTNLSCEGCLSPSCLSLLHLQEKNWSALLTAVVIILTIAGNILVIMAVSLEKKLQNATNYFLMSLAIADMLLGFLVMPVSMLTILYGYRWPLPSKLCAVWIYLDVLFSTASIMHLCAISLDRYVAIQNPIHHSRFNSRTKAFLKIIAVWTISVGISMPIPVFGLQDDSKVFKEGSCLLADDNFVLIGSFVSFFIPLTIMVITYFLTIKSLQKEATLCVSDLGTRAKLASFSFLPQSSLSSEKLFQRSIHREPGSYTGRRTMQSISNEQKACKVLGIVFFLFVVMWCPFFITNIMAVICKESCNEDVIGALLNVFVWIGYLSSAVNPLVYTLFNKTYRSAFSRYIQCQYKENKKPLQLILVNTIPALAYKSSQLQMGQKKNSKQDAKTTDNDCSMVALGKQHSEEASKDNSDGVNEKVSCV
Procedure, shortened: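 Antagonist-mode intracellular calcium assay: DOI (4 nM) added after 5 min compound pre-incubation at room temperature to dye-loaded HTR2A-CHO cells. Fluorescence followed for 3 min, sampled every second.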

[11] = molecular target: 5-hydroxytryptamine receptor 2A (Homo sapiens) (UniProt P28223); assay: 5-hydroxytryptamine receptor 2A (HTR2A) small molecule agonists, cell-based qHTS assay (AID 1963587); note: nearly all actives have a fitted effect of over 30% in size
Procedure, shortened: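 HTR2A-CHO cells, plated 18 h at 37 C/5% CO2, dye-loaded 1 h at 37 C; compounds in DMSO added by pin tool (agonist mode). Intracellular calcium flux read as kinetic fluorescence on FDSS over 2 min at 1 s intervals.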

[12] = molecular target: Muscarinic acetylcholine receptor M1 (Homo sapiens) (UniProt P11229); assay: Cholinergic receptor muscarinic 1 (CHRM1) small molecule antagonists, cell-based qHTS assay (AID 1963588); note: nearly all actives have a fitted effect of over 40% in size
Muscarinic acetylcholine receptor M1 (Homo sapiens), sequence (P11229 whole entry, looked up): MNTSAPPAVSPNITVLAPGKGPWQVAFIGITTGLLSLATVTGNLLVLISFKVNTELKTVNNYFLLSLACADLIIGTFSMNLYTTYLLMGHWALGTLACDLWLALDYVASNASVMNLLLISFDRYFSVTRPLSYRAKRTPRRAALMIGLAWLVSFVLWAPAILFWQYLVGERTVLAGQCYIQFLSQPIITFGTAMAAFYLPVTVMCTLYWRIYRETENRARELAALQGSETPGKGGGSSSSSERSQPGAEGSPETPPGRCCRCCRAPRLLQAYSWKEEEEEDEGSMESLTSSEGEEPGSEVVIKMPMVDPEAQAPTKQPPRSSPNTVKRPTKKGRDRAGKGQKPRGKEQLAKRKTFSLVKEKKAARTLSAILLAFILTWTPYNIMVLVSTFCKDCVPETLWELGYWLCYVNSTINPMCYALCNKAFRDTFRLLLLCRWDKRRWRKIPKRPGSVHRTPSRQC
Procedure, shortened: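 CHRM1-CHO calcium-flux assay, antagonist mode. Cells were seeded 18 h, dye-loaded 1 h at 37 C and given compound for 5 min at RT, then acetylcholine was added at 50nM. FDSS fluorescence was read 3 min; 15 concentrations, three runs.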

[13] = molecular target: Muscarinic acetylcholine receptor M1 (Homo sapiens) (UniProt P11229); assay: Cholinergic receptor muscarinic 1 (CHRM1) small molecule agonists, cell-based qHTS assay (AID 1963589); note: nearly all actives have a fitted effect of over 35% in size
Procedure, shortened: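 Human M1 in stable CHO line; 18 h plating, 1 h dye load 37 C; cpd added (agonist mode); Ca2+ fluorescence kinetic read, 1 s intervals; 15 conc, 3 runs.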

[14] = cAMP Responsive Elements (CRE) small molecule agonists, cell-based qHTS assay (AID 1963590)
Procedure, shortened: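 HEK 293T CRE-bla, 2,000 cells/well, 18 h preincubation 37 C/5% CO2; cpds (DMSO) pinned, 3 h; LiveBLAzer B/G FRET substrate, 2 h RT.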

[15] = cAMP Responsive Elements (CRE) small molecule antagonists, cell-based qHTS assay (AID 1963591; active = well fitted inhibition curve with a large enough effect in the signal ratio in the repeat runs, not every such curve was filed as active; the % refers to the signal ratio)
Procedure, shortened: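 Beta-lactamase reporter read by FRET substrate (LiveBLAzer B/G) after 2 h at room temperature. CRE-bla HEK293T cells had received compound plus 0.25 uM (final) NKH477 for 3 h at 37 °C.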

[16] = molecular target: Beta-2 adrenergic receptor (Homo sapiens) (UniProt P07550); assay: Adrenergic beta2 receptor (ADRB2) small molecule antagonists, cell-based qHTS assay (AID 1963592); note: series mostly up to about 92 µM; nearly all actives have a fitted effect of over 50% in size
Beta-2 adrenergic receptor (Homo sapiens), sequence (P07550 whole entry, looked up): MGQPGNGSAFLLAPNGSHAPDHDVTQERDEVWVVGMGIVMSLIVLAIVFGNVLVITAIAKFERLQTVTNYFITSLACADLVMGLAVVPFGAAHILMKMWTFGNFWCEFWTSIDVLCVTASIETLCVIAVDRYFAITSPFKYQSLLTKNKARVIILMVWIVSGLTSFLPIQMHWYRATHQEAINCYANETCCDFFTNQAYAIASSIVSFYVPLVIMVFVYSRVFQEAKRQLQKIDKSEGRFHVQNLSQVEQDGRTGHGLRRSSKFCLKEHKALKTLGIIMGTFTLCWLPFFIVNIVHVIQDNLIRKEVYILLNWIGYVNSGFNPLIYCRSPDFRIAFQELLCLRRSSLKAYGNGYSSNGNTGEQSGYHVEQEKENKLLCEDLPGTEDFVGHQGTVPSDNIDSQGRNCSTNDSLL
Procedure, shortened: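 Cells (CHO, stable ADRB2 overexpression) incubated 18-20hr at 37C; compounds added from DMSO; agonist mix (1nM isoproterenol, 100uM IBMX, 25uM Ro-20-1724) added; 0.5hr RT; d2-cAMP and anti-cAMP-cryptate added; 1hr RT; 665/615 nm read.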

[17] = molecular target: Beta-2 adrenergic receptor (Homo sapiens) (UniProt P07550); assay: Adrenergic beta2 receptor (ADRB2) small molecule agonists, cell-based qHTS assay (AID 1963593);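 note: CHO cells stably overexpressing human ADRB2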
Procedure, shortened: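 CHO cells stably over-expressing ADRB2 were plated overnight at 37C, then dosed with compounds plus a stimulation mix containing 100uM IBMX and 25uM Ro-20-1724 for 0.5hr at room temperature. cAMP was measured by HTRF competition, 1hr.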

[18] = molecular target: D(2) dopamine receptor (Homo sapiens) (UniProt P14416); assay: Dopamine D2 receptor (DRD2) small molecule agonists, cell-based qHTS assay (AID 1963594); note: nearly all actives have a fitted effect of over 35% in size
D(2) dopamine receptor (Homo sapiens), sequence (P14416 whole entry, looked up): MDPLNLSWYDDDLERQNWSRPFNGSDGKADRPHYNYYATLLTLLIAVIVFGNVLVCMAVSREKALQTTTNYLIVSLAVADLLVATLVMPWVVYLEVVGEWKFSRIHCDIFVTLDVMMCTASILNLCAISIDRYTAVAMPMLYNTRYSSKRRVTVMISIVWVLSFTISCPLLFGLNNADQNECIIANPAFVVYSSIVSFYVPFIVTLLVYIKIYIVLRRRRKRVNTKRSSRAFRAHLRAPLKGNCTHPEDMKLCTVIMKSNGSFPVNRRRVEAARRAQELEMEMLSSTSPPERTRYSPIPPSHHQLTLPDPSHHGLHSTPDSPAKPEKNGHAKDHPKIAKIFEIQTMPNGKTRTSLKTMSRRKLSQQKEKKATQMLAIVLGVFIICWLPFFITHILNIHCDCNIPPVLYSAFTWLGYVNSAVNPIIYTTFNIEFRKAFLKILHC
Procedure, shortened: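 HEK293 cells stably expressing DRD2 were cultured 24 h at 37 C, then given Ro20-1724 (0.1 mM final) and compounds for 10 min at room temperature. NKH477 (200nM) was then added for 30 min. cAMP was read by HTRF.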

[19] = p53 small molecule agonists, cell-based qHTS assay with rat liver microsomes (AID 1963578)
Procedure, shortened: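 Metabolic activation by rat liver microsomes and NADPH, each 0.5 mg/mL final, added right after compounds to p53RE-bla reporter cells (4,000/well, plated 5 h earlier). 16 h at 37 C, then LiveBLAzer substrate for 2 h at room temperature in the dark; fluorescence read-out.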

[20] = molecular target: D(2) dopamine receptor (Homo sapiens) (UniProt P14416); assay: Dopamine D2 receptor (DRD2) small molecule antagonists, cell-based qHTS assay (AID 1963595; active = well fitted inhibition curve with a large enough effect in the signal ratio in the repeat runs, with a control signal flat; the % refers to the signal ratio)
Procedure, shortened: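 In this cell-based antagonist screen, compounds act for 10 min at room temperature before a 30 min challenge with 12 nM quinpirole and 200 nM NKH477. cAMP is quantified by HTRF competition in DRD2-HEK293 cells containing 0.1 mM Ro20-1724.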

Measured: Potency

CCCCOCCOCCOCCCC
not listed: [19] | [20]
inactive: all other assays above

C=CC(=O)CC
not listed: [3]
inactive: all other assays above

O=S(=O)(O)c1cccc(S(=O)(=O)O)c1
not listed: [5]
inactive: all other assays above

O=C1NCCN1CCO
not listed: [3]
inactive: all other assays above

OCC(CO)N[C@H]1C[C@](O)(CO)[C@@H](O)[C@H](O)[C@H]1O
not listed: [7] | [11] | [14]
inactive: all other assays above

O=[N+]([O-])c1ccc(/C=C/c2ccc([N+](=O)[O-])cc2S(=O)(=O)O)c(S(=O)(=O)O)c1
not listed: [5] | [9] | [10] | [17] | [19]
inactive: all other assays above

C[n+]1ccn(CCO)c1
not listed: [5] | [9] | [10] | [17] | [19]
inactive: all other assays above

CCCCNc1ccccc1
not listed: [4] | [14] | [17] | [18]
inactive: all other assays above
